The structures appear in SMILES notation. Inconclusive results are not listed. Calls of active or inactive are those of the source. Unless noted, the call rests on the fitted dose curve; in most records, active means well fitted curve in the direction sought with a large enough effect; inconclusive means small, poorly fitted or top-dose-only effect, or another doubt; inactive means no such curve, though single readings can be large; an effect the other way counts as inactive or inconclusive.

Test [1] concerns the target Glucocorticoid receptor (Homo sapiens) (UniProt P04150). As to the kind of experiment: GR-EFC Redistribution (AID 451; calls by dose curve; further: potency means the concentration at half of the fitted maximal effect). The note with it: CHO-K1 GR-EFC translocation, beta-gal luminescence, 2 h. In outline: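 Translocation of GR-ED fusion to nuclear EA restores b-gal, read by luminescence after 1 h room-temperature detection. Engineered CHO-K1 biosensor cells, 1,000/well, exposed 2 h at 37 C to titrations up to 46 uM final.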

The target in test [2] is Mitogen-activated protein kinase 10 (Mus musculus) (UniProt Q61831). Kind of test: JNK3 AlphaScreen Assay (AID 530; active means well fitted curve in either direction with a large enough effect, not every such curve was filed as active;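 further: kinase came from lysate of stimulated human HepG2 cells; signal reports phosphorylation of biotinylated GST-cJun 1-79 at Ser73 with 10 µM ATP; on the % scale 0 is the no-effect control and ±100 the full control effect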). In outline:
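Compound titrations were preincubated 15 minutes at room temperature with substrate, antibody and pre-activated JNK3-containing HepG2 lysate. Reactions were started with 10 uM ATP and stopped with EDTA-containing bead buffer for AlphaScreen detection.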
In general terms: In Alpha technology, singlet oxygen from a donor bead excites a nearby acceptor bead.

Test [3] has as its target 3',5'-cyclic-AMP phosphodiesterase 4B (Homo sapiens) (UniProt Q07343). Kind of test: qHTS Assay for Inhibitors of PDE-IV (AID 607; active means well fitted activation curve with a large enough effect in the main read-out, with a control signal flat, not every such curve was filed as active; further: % of control where 0% means no effect). In short, it runs like this: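 HEK293 ACTOne cells with CNG channel (1000/well), endogenous PDE4; membrane potential dye, compounds up to 22.9 uM final. Fluorescence Ex 535/Em 590; RO 20-1724 (100 uM final) as reference.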
Test [4] is described as follows: Primary qHTS to identify inhibitors of SARS-CoV-2 cell entry (AID 1645846; calls by dose curve; further: nearly all actives have a fitted effect of over 45% in size; further: potency means the concentration at half of the fitted maximal effect). The note with it: SARS-CoV-2 pseudovirus cell entry assay, luminescence; activity change, negative = inhibition: at 57.1 µM (top of the series) unless noted. In outline: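 HEK293 cells stably expressing human ACE2, pre-treated 1 h with compound, then infected with MLV particles pseudotyped with Wuhan-Hu-1 spike (C-terminal 19-aa truncation). Luciferase luminescence after 48 h at 37 °C, normalised to spike PP and bald PP.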
(In general: In qHTS, concentration-response curves come from the screen itself.)

Test [5] can be described thus: Primary qHTS for inhibitors of nuclear receptor binding SET domain protein 2 (NSD2) in an isogenic RCH-ACV NSD2 p.E1099K mutant (9B) (AID 1645876). Further: nearly all actives have a fitted effect of over 70% in size. Further: potency means the concentration at half of the fitted maximal effect.
Test [6] is described as follows: Primary qHTS for inhibitors of nuclear receptor binding SET domain protein 2 (NSD2) in an RCH-ACV wild type WT cells (2C) (AID 1645877). Further: nearly all actives have a fitted effect of over 70% in size. Further: potency means the concentration at half of the fitted maximal effect.
Test [7] in a line: qHTS assay to identify inhibitors of the type 1 interferon - major histocompatibility complex class I in skeletal muscle: Counter screen cell viability and HiBit confirmation (AID 1347412). Further: potency means the concentration at half of the fitted maximal effect. On activity change, negative = inhibition: on the % scale 0 is the no-effect control and ±100 the full control effect. On all read-outs here: nearly all actives have a fitted effect of over 60% in size. The conditions noted are these: iHSKM muscle cells + IFN-b, HiBiT or CellTiter-Glo, 24 h; for activity change, negative = inhibition: at 45.9 µM (top of the series). In outline: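 CRISPR HLA-B*08:01-HiBit immortalized human myoblasts (C25cl48) stimulated with 4 ng/ml IFN-beta and compounds (12-point 1:3, top 46 uM final) for 24 h at 37 C. Duplicate plates read by HiBit lytic luminescence or CellTiter Glo ATP.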

Test [8] in a line: Cytotoxicity counterscreen for inhibitors of SARS-CoV-2 cell entry (AID 1645845; calls by dose curve; further: nearly all actives have a fitted effect of over 50% in size). The note with it: outcome: dose series up to 57.1 µM unless noted. In short, it runs like this:
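48 h compound treatment (after 1 h preincubation), HEK293-ACE2 cells, 37 C/5% CO2; ATP luminescence endpoint; normalized to cell wells and media blanks.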
For orientation: A counterscreen serves to expose hits that act by an unwanted route or on another target.

Test [9] deals with Glutathione peroxidase 1 (Homo sapiens) (UniProt P07203). As to the kind of experiment: Primary qHTS Assay for Inhibitors of Recombinant Selenoprotein Glutathione Peroxidase 1 (GPX1) (AID 1845191). Further: nearly all actives have a fitted effect of over 65% in size. In short, it runs like this:
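10 nM GPX1 + cpd, 30 min RT; start w/ 1 mM GSH, 0.5 mM cumene hydroperoxide, 0.5 mM NADPH, 100 nM GR, 0.01% BSA; buffer 50 mM Tris-HCl pH 7.5, 2 mM EDTA, 150 mM NaCl; Fl 340/450, 0 & 15 min.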

Test [10] in a line: VSVG counterscreen qHTS to identify inhibitors of SARS-CoV-2 cell entry (AID 1645847; calls by dose curve; further: potency means the concentration at half of the fitted maximal effect; nearly all actives have a fitted effect of over 65% in size). In short, it runs like this:
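HEK293-ACE2 cells (Expi293F, human ACE2) pretreated 1 h with compound, then infected with MLV-based VSV-G pseudotyped particles for 48 h at 37 C; luciferase luminescence normalized to VSV-G PP and bald PP wells.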

Test [11] can be described thus: Confirmatory qHTS to identify inhibitors of SARS-CoV-2 cell entry (AID 1645844; calls by dose curve; further: potency means the concentration at half of the fitted maximal effect; nearly all actives have a fitted effect of over 45% in size). In short, it runs like this:
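Luminescence from a luciferase reporter, read 48 hr after pseudotyped-particle addition, gives entry signal, normalised to spike-bearing PP wells and bald PP lacking fusion protein wells. Cells are Expi293F stably expressing human ACE2, compound-pretreated 1 hr.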

In test [12] the target is Glucocorticoid receptor (Homo sapiens) (UniProt P04150). As to the kind of experiment: GR-GFP Redistribution (AID 450;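 active means compounds whose dose series gives a full or clear partial fitted curve of increased nuclear translocation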; further: potency means the concentration at half of the fitted maximal effect). The note with it: U2OS GR-GFP nuclear translocation, laser cytometry, 2 h.
Test [13] is described as follows: qHTS Assay for Lipid Storage Modulators (AID 1519; calls by dose curve; on activity change, negative = inhibition: on the % scale 0 is the no-effect control and ±100 the full control effect). The conditions noted are these: Drosophila S3 cells, BODIPY lipid droplet/cell ratio, laser cytometry, cells loaded with oleic acid. In outline:
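Cells seeded at 5,000 per well were treated with compounds over a concentration series and loaded with oleic acid (400 uM, as added). Lipid droplet fluorescence (488 nm excitation, 500-530 nm channel) was read by laser-scanning cytometry and normalized to 20 uM Triacsin C.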

Chain of Glutathione peroxidase 1 (Homo sapiens) (P07203 whole entry, looked up): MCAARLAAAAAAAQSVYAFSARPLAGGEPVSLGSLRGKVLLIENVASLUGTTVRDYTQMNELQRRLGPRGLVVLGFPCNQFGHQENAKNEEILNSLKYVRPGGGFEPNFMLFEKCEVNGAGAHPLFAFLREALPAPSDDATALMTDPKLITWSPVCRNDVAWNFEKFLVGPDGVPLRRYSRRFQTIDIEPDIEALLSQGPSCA
Chain of Glucocorticoid receptor (Homo sapiens) (P04150 whole entry, looked up, the tested form may be a part): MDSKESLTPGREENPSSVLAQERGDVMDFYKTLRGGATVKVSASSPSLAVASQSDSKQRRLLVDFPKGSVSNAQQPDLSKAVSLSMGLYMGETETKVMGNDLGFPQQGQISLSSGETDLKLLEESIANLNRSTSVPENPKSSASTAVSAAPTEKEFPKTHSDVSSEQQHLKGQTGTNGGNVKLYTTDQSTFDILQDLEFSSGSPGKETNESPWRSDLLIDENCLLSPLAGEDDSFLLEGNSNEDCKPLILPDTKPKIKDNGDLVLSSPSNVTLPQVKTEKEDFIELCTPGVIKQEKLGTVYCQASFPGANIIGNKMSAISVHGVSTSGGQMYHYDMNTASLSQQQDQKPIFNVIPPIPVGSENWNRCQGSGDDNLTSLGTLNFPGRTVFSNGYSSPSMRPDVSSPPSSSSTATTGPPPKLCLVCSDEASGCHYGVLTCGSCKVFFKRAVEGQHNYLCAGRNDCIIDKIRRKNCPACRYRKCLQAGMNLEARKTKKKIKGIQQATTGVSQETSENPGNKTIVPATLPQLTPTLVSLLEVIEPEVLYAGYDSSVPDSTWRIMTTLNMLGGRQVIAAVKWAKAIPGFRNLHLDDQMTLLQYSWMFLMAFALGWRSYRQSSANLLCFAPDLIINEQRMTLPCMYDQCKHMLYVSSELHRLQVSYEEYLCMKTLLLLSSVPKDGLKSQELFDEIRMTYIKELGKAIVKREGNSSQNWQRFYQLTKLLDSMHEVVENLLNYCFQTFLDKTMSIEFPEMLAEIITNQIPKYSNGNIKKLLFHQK
Chain of 3',5'-cyclic-AMP phosphodiesterase 4B (Homo sapiens) (Q07343 whole entry, looked up): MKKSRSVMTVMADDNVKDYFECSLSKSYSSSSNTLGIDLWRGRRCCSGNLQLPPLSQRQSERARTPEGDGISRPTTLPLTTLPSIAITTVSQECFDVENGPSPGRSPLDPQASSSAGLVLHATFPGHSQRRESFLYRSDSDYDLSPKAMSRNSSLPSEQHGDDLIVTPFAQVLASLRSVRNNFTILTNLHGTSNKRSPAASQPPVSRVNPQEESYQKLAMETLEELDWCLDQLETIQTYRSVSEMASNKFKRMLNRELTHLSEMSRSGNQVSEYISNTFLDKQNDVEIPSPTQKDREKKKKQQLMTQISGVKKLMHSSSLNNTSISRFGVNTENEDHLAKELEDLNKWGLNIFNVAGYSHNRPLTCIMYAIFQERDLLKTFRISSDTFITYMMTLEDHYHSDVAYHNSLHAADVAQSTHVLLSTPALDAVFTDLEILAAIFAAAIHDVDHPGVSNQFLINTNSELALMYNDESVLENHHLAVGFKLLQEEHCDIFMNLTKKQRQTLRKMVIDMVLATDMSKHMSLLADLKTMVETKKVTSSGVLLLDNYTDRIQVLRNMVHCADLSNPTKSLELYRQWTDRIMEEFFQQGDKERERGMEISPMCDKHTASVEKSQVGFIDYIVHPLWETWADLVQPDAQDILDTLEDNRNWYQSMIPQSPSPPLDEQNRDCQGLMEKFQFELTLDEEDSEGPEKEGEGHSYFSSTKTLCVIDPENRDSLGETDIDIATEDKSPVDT

`CC(C)(O)/C=C\C(=O)[C@](C)(O)[C@H]1[C@H](O)C[C@]2(C)[C@@H]3CC=C4[C@@H](C=C(O)C(=O)C4(C)C)[C@]3(C)C(=O)C[C@@]12C`: the Potency in test [1] was > 9220 nM (inactive); in [4], 794 nM (active); in test [5], 52.5 nM (active); in test [6] it was 46.8 nM (active); in [7] (HiBiT), 6250 nM (active). Besides, the activity change, negative = inhibition was 2.97% [at 11.4 µM] (inactive) in test [2] and 186% (inactive) in [7] (Viability). Further, the Potency result in test [3] is “inactive”.
In the case of `CN1C(=O)[C@@H](NC(=O)[C@H](CCC(F)(F)F)[C@H](CCC(F)(F)F)C(N)=O)N=C(c2ccccc2)c2ccccc21`, the Potency entry in [8], in [5], in [6] and in test [9] was “inactive” in each case. The activity change, negative = inhibition in [4] is -8.27%.
For the compound `COC(=O)[C@@]12OC[C@]34[C@H]([C@@H](O)[C@@H]1O)[C@@]1(C)CC(=O)C(O)=C(C)[C@@H]1C[C@H]3OC(=O)[C@H](OC(=O)/C=C(\C)C(C)C)[C@@H]24`, the activity change, negative = inhibition in [4] is -94.1%; in [7] (Viability) it was -8.02% (inactive). The Potency in test [5] was 296 nM (active); in [6], 235 nM (active); in [7] (HiBiT), 88.3 nM (active). In [9], the Potency entry is “inactive”.
On to `O=C(CBr)N1CC([N+](=O)[O-])([N+](=O)[O-])C1`, for which the Potency result in test [8] and in test [9] was “inactive” each time. Besides, in test [4], the activity change, negative = inhibition was -11.3% [at 114 µM].
Consider `COc1cc2cc(c1Cl)N(C)C(=O)C[C@H](OC(=O)C(C)C)[C@]1(C)O[C@@H]1[C@H](C)[C@@H]1C[C@@](O)(NC(=O)O1)[C@H](OC)/C=C/C=C(\C)C2`, for which the activity change, negative = inhibition in test [4] is -80.9%. In addition, the Potency result in [5], in [6] and in [9] was “inactive” each time.
Take `O=C1/C(=C\c2ccccc2)C[C@@]2(O)[C@H]3Cc4ccc(O)c5c4[C@@]2(CCN3CC2CC2)[C@H]1O5`: the Potency in test [7] (HiBiT) was 3520 nM (active).
Turning to `C[C@]12COC(=O)C[C@@H]1CC[C@@H]1[C@@H]2CC[C@@]2(C)[C@H]1CC[C@]2(C)O`, the Potency entry in [8] and in [9] was “inactive” in each case. For the same compound, the activity change, negative = inhibition in test [4] was -8.16%.
In the case of `C=C(C)[C@@H]1CCC(C)=C[C@H]1c1c(O)cc(CCCCC)cc1O`, the Potency result in test [8] is “inactive”. Moreover, the Potency was 24100 nM (active) in test [10], 18600 nM (active) in test [5] and 20900 nM (active) in [6]. The activity change, negative = inhibition in test [7] (Viability) is 5.14% (inactive).
Regarding `Cn1c(/C=C/CO)c(CO)c2c1C(=O)C=C(N1CC1)C2=O`, the Potency result in test [8], in test [4], in [5], in test [6] and in test [9] was “inactive” in each case.
Regarding `C=C[C@H]1CN2CCC1C[C@@H]2[C@@H](O)c1ccnc2ccccc12` (stereo partly drawn), the Potency entry in test [8], in test [5] and in test [6] was “inactive” each time. Also, the activity change, negative = inhibition in test [4] was -29.6%.
As to `C[C@@]12OC(=O)[C@]1([C@@H](O)[C@@H]1C=CCCC1)NC(=O)[C@@H]2CCCl`, in test [4], the activity change, negative = inhibition is -97.7%. Moreover, the values for the Potency in [5], in [6] and in test [7] (HiBiT) were 118 nM (active), 105 nM (active) and 176 nM (active), respectively.
With `C/C=C(\C)C(=O)N[C@@H](c1ccccc1)[C@@H](O)C(=O)O[C@H]1C[C@@]2(O)[C@@H](OC(=O)c3ccccc3)[C@@H]3[C@]4(OC(C)=O)CO[C@@H]4C[C@H](O)[C@@]3(C)C(=O)[C@H](OC(C)=O)C(=C1C)C2(C)C`, the Potency in test [11] was 4.3 nM (active); in [10] it was 108 nM (active); in test [5] it was 26.3 nM (active); in test [6], 26.3 nM (active). Moreover, in test [8], the Potency entry was “inactive”. Also, in test [4], the activity change, negative = inhibition was -81.8%.
As to `CO[C@H]1CCC(O[C@H]2C[C@H]([C@]3(C)CC[C@]4(C[C@H](O)[C@@H](C)[C@@H]([C@@H](C)/C=C(\C)C(=O)[C@H](C)C[C@H](C)C(=O)O)O4)O3)O[C@]3(O[C@@H]([C@H]4O[C@@](O)(CO)[C@H](C)C[C@@H]4C)C[C@@H]3C)[C@@H]2C)O[C@@H]1C` (stereo partly drawn), the Potency was 681 nM (active) in [11]; 607 nM (active) in test [10]; 209 nM (active) in test [5]; 12500 nM (active) in [7] (HiBiT); 14000 nM (active) in [7] (Viability). Also, the Potency result in test [8] and in test [9] was “inactive” throughout.
Take `NCC#Cc1ccccc1`: the Potency in test [12] and in test [1] was > 46000 nM (inactive) in each case. Besides, the compound was called inactive in test [2]. Moreover, the Potency result in test [3] is “inactive”. Further, the activity change, negative = inhibition in [13] (at 57.5 µM (top of the series)) was -4.59% (inactive). The max response is -80.1% in test [13] (measured here: cell count channel max response) and -81.6% in test [13] (measured here: lipid channel max response).

Source of the values: PubChem BioAssay (NCATS).
